Results filed as inconclusive are left out. Where a call stands in place of a potency, no number is given. Activity calls are given as the source filed them. Calls come from the whole dose curve; as a rule, active = well fitted curve in the direction sought with a large enough effect; inconclusive = small, poorly fitted or top-dose-only effect, or another doubt; inactive = no such curve, though single readings can be large; an effect the other way counts as inactive or inconclusive.
Molecular target: Aldehyde dehydrogenase, mitochondrial (Homo sapiens) (UniProt P05091)
Assay: qHTS for Inhibitors of the Aldehyde Dehydrogenase Family (ALDH2) Primary screen (AID 2061308); note: nearly all actives have a fitted effect of over 55% in size
Settings: ALDH2 enzyme inhibition qHTS, 1536-well; series mostly up to 56 µM

| SMILES | Potency |
| --- | --- |
| CC1(C)CC[C@]2(C(=O)O[C@@H]3O[C@H](CO)[C@@H](O)[C@H](O)[C@H]3O)CC[C@]3(C)C(=CCC4[C@@]5(C)C[C@@H](O)[C@H](O)[C@@](C)(CO)C5CC[C@]43C)C2C1 (stereo partly specified) | inactive |
| CC1CC(O)C2(C)C(C(=O)O)=CCCC2C1(C)CCc1ccoc1 (stereo unspecified) | inactive |
| CC(=O)O[C@@H]1C[C@@]2(C)C(CC[C@]3(C)C2CC=C2C4CC(C)(C)CC[C@]4(C(=O)O)CC[C@]23C)C(C)(C)[C@H]1O (stereo partly specified) | inactive |
| CC(C)C[C@@H](N)C(=O)N[C@H]1C(=O)N[C@@H](CC(N)=O)C(=O)N[C@H]2C(=O)N[C@H]3C(=O)N[C@H](C(=O)N[C@H](C(=O)O)c4cc(O)cc(O)c4-c4cc3ccc4O)[C@H](O)c3ccc(c(Cl)c3)Oc3cc2cc(c3O[C@@H]2O[C@H](CO)[C@@H](O)[C@H](O)[C@H]2O[C@H]2C[C@](C)(N)[C@H](O)[C@H](C)O2)Oc2ccc(cc2Cl)[C@H]1O | inactive |
| COc1ccc(-n2c(SCC#N)nc3sc4c(c3c2=O)CCCC4)cc1 | inactive |
| CC1=C(C)C(=O)OC(C(C)C2C(O)CC3C4C5OC5C5(O)CC(OC6OC(CO)C(OC7OC(C)C(O)C(O)C7O)C(O)C6O)CC(O)C5(C)C4CCC32C)C1 (stereo unspecified) | inactive |

Molecular target: Retinaldehyde dehydrogenase 3 (Homo sapiens) (UniProt P47895)
Assay: qHTS for Inhibitors of the Aldehyde Dehydrogenase Family (ALDH1A3) Primary screen (AID 2061315)
Settings: ALDH inhibition qHTS; series mostly up to 56 µM

| SMILES | Potency |
| --- | --- |
| COc1cc(C(C)=O)ccc1O[C@@H]1O[C@H](CO[C@@H]2OC[C@@H](O)[C@H](O)[C@H]2O)[C@@H](O)[C@H](O)[C@H]1O | inactive |
| CC1OC(OC2C(C)OC(OC3C(OC(=O)/C=C/c4ccc(O)cc4)C(CO)OC(OC4(COC(=O)/C=C/c5ccc(O)cc5)OC(CO)C(O)C4O)C3OC3OCC(O)(CO)C3O)C(O)C2O)C(O)C(O)C1O (stereo unspecified) | inactive |
| C/C=C/C=C/C=C/C(=O)O[C@@H]1[C@@H](OC)C2=C(C(=O)N(C(C)C(=O)O)C2)[C@@]2(C)CCCC(C)(C)[C@H]12 (stereo partly specified) | inactive |
| CC1(C)CC[C@@]2(C(=O)O[C@@H]3O[C@H](CO)[C@@H](O)[C@H](O)[C@H]3O)C(C1)C1=CCC3[C@@]4(C)CC[C@@H](O[C@@H]5O[C@H](C(=O)O)[C@@H](O[C@@H]6OC[C@@H](O)[C@H](O)[C@H]6O)[C@H](O[C@@H]6OC[C@](O)(CO)[C@H]6O)[C@H]5O)C(C)(C)C4CC[C@@]3(C)[C@]1(C)C[C@H]2O (stereo partly specified) | inactive |
| CC(=O)OC1C(OC(=O)c2ccccc2)C2C(=C(C)CCC2(C)C)C23CCC(C)(C2)C(=O)CC13 (stereo unspecified) | inactive |
| C[C@@H]1O[C@@H](O[C@H]2[C@H](O)[C@@H](O[C@@H]3O[C@H](CO)[C@H](O)[C@H](O)[C@H]3O)[C@H](O[C@H]3CC[C@@]4(C)C(CC[C@]5(C)C4CC=C4[C@@H]6CC(C)(C)CC[C@]6(C(=O)O[C@@H]6O[C@H](CO)[C@@H](O)[C@H](O)[C@H]6O)CC[C@]45C)C3(C)C)O[C@@H]2C(=O)O)[C@H](O)[C@H](O)[C@H]1O (stereo partly specified) | inactive |
| Cc1ccc(C)c(S(=O)(=O)n2cnc3ccccc32)c1 | inactive |
| CC(C)C(C(=O)N(C)C(C)C(N)=O)N(C)C(=O)C1CCCN1C(=O)/C=C/C=C/C(O)C(C)O (stereo unspecified) | inactive |
| C=C(C(=O)O)[C@@H]1CC[C@H](C)[C@@H]2CC(=O)C(C)=C2C1 | inactive |
| COCC(=O)N1CCc2cc(-c3csc(NC(=O)c4cc(OC)cc(OC)c4)n3)ccc21 | inactive |
| CC1=CC[C@@]2(C)CC[C@@](O)(C(C)C)[C@@H]2[C@@H](O)C1 | inactive |
| CC(C(O)c1ccccc1)N(C)CCOC(c1ccccc1)c1ccccc1 (stereo unspecified) | inactive |
| COc1c2c(c(C)c3c1C(=O)OC3)OC1(C)CC(O)C(C(C)(C)O)C(C)(CCC(=O)O)C1C2 (stereo unspecified) | inactive |
| CC(=O)O[C@H]1C[C@@](O)(C(C)C)[C@@H]2[C@@H](OC(=O)c3ccc(O)cc3)CC(C)=CC[C@@]12C | inactive |
| NC1Nc2ccccc2C1(N)CC1NC(=O)C(Cc2ccccc2)NC(=O)C(Cc2ccccc2)NC1=O (stereo unspecified) | inactive |
| COC1CC(=O)CCC(C)OC(=O)CC1O (stereo unspecified) | inactive |
| CC(C)CC(=O)OC[C@@]1(O)C[C@@]23CC[C@H]4[C@@](C)(CCC[C@@]4(C)C(=O)O)[C@@H]2CC[C@@H]1C3 | inactive |
| C=CC1C(O[C@@H]2O[C@H](CO)[C@@H](O)[C@H](O)[C@H]2O)OC=C(C(=O)OC)C1CC(=O)O (stereo partly specified) | inactive |
| CC1(C)C2CC=C(COC3OC(COC4OCC(O)(CO)C4O)C(O)C(O)C3O)C1C2 (stereo unspecified) | inactive |
| CC(=O)C=C=C1C(C)(C)CC(O[C@@H]2O[C@H](CO)[C@@H](O)[C@H](O)[C@H]2O)CC1(C)O (stereo partly specified) | inactive |

— PubChem BioAssay (NCATS)
